Screens: PubChem BioAssay, National Center for Advancing Translational Sciences (NCATS)
SMN2 splice enh – qHTS Assay for Enhancers of SMN2 Splice Variant Expression | HEK293 SMN2-luciferase splicing reporter, luminescence, 30-36 h | actives 2.8% (n = 210,000) | Potency, µM (top dose mostly 46.1 µM), most hits filed as activators | AID 1458, 2008; note: nearly all actives have a fitted effect of over 55% in size
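HEK293 cells carry an SMN2 […]–luciferase reporter in which exon 7 inclusion puts luciferase in frame. Cells were plated 10-12 h before compound addition, then incubated 30-36 h at 37C. ONE-Glo luminescence was read; sodium butyrate at 4.5 mM final served as control.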
ELG1 genotox – qHTS screen for small molecules that induce genotoxicity in human embryonic kidney (HEK293T) cells expressing luciferase-tagged ELG1; HEK293T ELG1-luciferase reporter, luminescence, 16 h; Potency, µM (series often up to 46 µM), actives largely listed as activators; actives 1.3% (n = 330,000); note: nearly all actives have a fitted effect of over 60% in size
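Step 1: seed 2,000 HEK293T ELG1-luciferase cells per well. Step 2: add compound or DMSO, incubate 16 hr at 37 °C. Step 3: ONE-Glo, 30 min at room temperature, read luminescence.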
NPC1 promoter act – qHTS Assay for NPC1 Promoter Activators | Huh7 NPC1 promoter luciferase reporter, 24 h | Potency, µM (series often up to 9.22 µM), actives largely listed as activators | actives 2.4% (n = 320,000) | AID 485313, 2010; note: nearly all actives have a fitted effect of over 60% in size
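Cells: Huh7 expressing luciferase under the NPC1 promoter, 1500/well. Seeded 2 h, compound added, incubated 24 h at 37 °C. Luciferase reagent, 10 min ambient, then luminescence.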
Rab9 promoter act – qHTS Assay for Rab9 Promoter Activators; Huh7 Rab9 promoter-luciferase reporter, luminescence, 24 h; AID 485297, 2010; actives 2.8% (n = 320,000); Potency, µM (highest dose often 9.22 µM), usual class: activators; note: nearly all actives have a fitted effect of over 60% in size
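Huh7 reporter line, Rab9 promoter upstream of luciferase. Compound exposure 24 h at 37 °C in reduced-serum medium with 10% FBS. Read-out: luminescence.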
uPA generation – qHTS for Inhibitors of Cell Surface uPA Generation. cell surface uPA generation assay, qHTS. Potency, µM (top dose mostly 38.3 µM), usual class: inhibitors. actives 0.31% (n = 330,000); active = well fitted inhibition curve with a large enough effect; inconclusive = small, poorly fitted or top-dose-only effect; inactive = no such curve, though single readings can be large or run the other way; tested in mouse RAW 264.7 cells; note: nearly all actives have a fitted effect of over 55% in size
FLuc counter – qHTS profiling assay for firefly luciferase inhibitor/activator using purifed enzyme and Km concentrations of substrates (counterscreen for miR-21 project); Potency, µM (series often up to 57.5 µM), actives largely listed as inhibitors; actives 6.9% (n = 360,000); purified FLuc, Km substrates, luminescence inhibition; AID 588342, 2011; note: nearly all actives have a fitted effect of over 55% in size
Target sequence (P08659 whole entry, looked up): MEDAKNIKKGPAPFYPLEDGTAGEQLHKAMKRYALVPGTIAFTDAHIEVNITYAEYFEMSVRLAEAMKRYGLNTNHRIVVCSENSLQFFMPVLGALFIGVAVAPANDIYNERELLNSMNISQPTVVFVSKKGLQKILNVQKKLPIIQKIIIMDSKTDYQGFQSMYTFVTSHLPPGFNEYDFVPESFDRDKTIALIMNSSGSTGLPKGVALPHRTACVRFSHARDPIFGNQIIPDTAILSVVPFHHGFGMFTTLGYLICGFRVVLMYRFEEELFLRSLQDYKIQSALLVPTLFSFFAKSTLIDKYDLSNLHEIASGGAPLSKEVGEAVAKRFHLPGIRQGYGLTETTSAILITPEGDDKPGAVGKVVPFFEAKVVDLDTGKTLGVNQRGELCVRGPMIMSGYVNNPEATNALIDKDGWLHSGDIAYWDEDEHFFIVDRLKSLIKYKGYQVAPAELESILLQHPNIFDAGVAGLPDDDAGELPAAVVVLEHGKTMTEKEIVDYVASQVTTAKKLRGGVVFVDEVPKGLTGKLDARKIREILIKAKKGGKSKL
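Biochemical qHTS of compounds, final roughly 60 µM downward over six points, against 10 nM purified firefly luciferase using Km concentrations of substrates (10 uM D-luciferin, 10 uM ATP) in Tris acetate pH 7.5 buffer; luminescence output.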
Hits are given with their value; . = inactive; ? = inconclusive; / = not tested or not shown; [ ] = remark or other dose. Most compounds without a hit are left out; they make up all but 7.3% or so of the library. Unless noted, calls come from the whole dose curve; as a rule, active = well fitted curve in the direction sought with a large enough effect; inconclusive = small, poorly fitted or top-dose-only effect, or another doubt; inactive = no such curve, though single readings can be large; an effect the other way counts as inactive or inconclusive.

SMILES | SMN2 splice enh | ELG1 genotox | NPC1 promoter act | Rab9 promoter act | uPA generation | FLuc counter
O=C(Nc1cccc(Cl)c1)c1cc(-c2ccco2)on1 | / | . | . | . | . | 2.7µM
Cc1ccc2c(c1)N(C(=O)N1CCC(C(=O)Nc3cccc(F)c3)CC1)CCO2 | / | / | / | / | / | .
CCNC(=S)NNC(=O)c1cc(C2CC2)nc2ccccc12 | . | . | . | . | / | 12µM
COc1ccc(-c2cc(-c3ccccc3)c(C#N)c(S(C)=O)n2)cc1 (stereo not given) | . | . | . | . | . | .
COc1nc(-c2ccccc2)ccc1-c1noc(-c2ccccc2F)n1 | . | ? | ? | ? | . | 5.4µM
N/C(=N\OC(=O)c1ccc(Cl)cc1Cl)c1ccncc1 | / | 9.2µM | 1.58µM | 1.78µM | ? | 1.9µM
CC(C)(C)n1cnc2cc(NC(=O)c3ccccc3)ccc21 | / | 5.17µM | 1.41µM | 1.41µM | . | 6.01µM
COc1ccc(/C=C/C(=O)c2ccc3c(c2)OCO3)cc1OC | / | ? | . | . | . | 15µM
CC(C)c1cccc(C(C)C)c1NC(=O)CCN1C(=O)NC2(CCCC2)C1=O | / | . | . | . | . | /
CCCCCC1CCC(C(=O)O)CC1 (stereo not given) | . | . | . | . | . | .
COc1ccc(-c2cc(C(F)(F)F)n3nc(C(=O)Nc4ccccc4SC)cc3n2)cc1OC | . | / | / | / | / | .
COc1ccccc1C(=O)ON=C1c2ccccc2-c2ccccc21 | . | . | . | . | . | 21µM
O=C(O)c1cccc(N/N=C/c2cccnc2)c1 | 8.9µM | . | ? | 0.32µM | / | 2.4µM
COc1ccccc1C1C=C(c2ccc(Cl)cc2)Nc2nc(-c3ccc(Cl)cc3)nn21 (stereo not given) | . | / | / | / | / | .
CCc1cccc(NC(=O)CSc2ncc3c(n2)-c2ccc(Cl)cc2N(Cc2ccccc2)S3(=O)=O)c1 | / | / | / | / | / | .
O=C(Nc1ccc2c(c1)Cc1ccccc1-2)c1ccco1 | 11µM | 3.3µM | 0.79µM | 0.4µM | . | 2.1µM
O=C1/C(=C/c2ccccc2)CCCc2ccccc21 | . | ? | . | . | . | 11µM
Cc1ccc2nc(-c3c[nH]c4ccccc34)c(Nc3ccc(F)cc3)n2c1 | 14.1µM | / | / | / | / | .
Cc1ccc(/C=N/Nc2ccc(Cl)c(C(=O)O)c2)s1 | 0.89µM | ? | 0.32µM | 0.32µM | . | 4.8µM
O=C(Nc1ccccc1)OC1CCS(=O)(=O)C1 (stereo not given) | . | . | . | . | . | .
CC(=O)c1ccccc1NC(=O)c1ccc2c(c1)NC(=O)C(C)S2 (stereo not given) | / | ? | ? | ? | . | 15.1µM
O/C(=C\c1nc2ccccc2nc1/C=C(\O)c1ccccc1)c1ccccc1 | ? | . | 3.16µM | 4.47µM | . | 1.07µM
CC(C)(C)NCc1cccn1-c1sc2c(c1C#N)CCCC2 | . | . | . | . | . | .
Cc1nc(-c2ccccc2Cl)sc1C(=O)/C=C/N(C)C | ? | ? | 3.2µM | 1.8µM | . | 17µM
Cc1cn(-c2ccccc2)c(C)c1/C=N\Nc1nc(N2CCOCC2)nc(N2CCOCC2)n1 | . | . | . | . | . | 19µM
SMILES | SMN2 splice enh | ELG1 genotox | NPC1 promoter act | Rab9 promoter act | uPA generation | FLuc counter
COc1ccc(C(=O)NC=C2C(=O)OC(C)(C)OC2=O)cc1 | . | . | . | . | . | .
CCOc1ccc(C(=O)OCc2cc(=O)n3nc(C4CC4)sc3n2)cc1 | / | / | / | / | / | .
CC1CCc2nc(NC(=O)CSc3nc4ccccc4o3)sc2C1 (stereo not given) | . | 6.5µM | ? | ? | . | 6.7µM
O=C(NCc1ccc(Cl)cc1)c1cnc(N2CCOCC2)c2ccccc12 | / | / | / | / | / | .
CCCCCCSc1ccc(-c2nc3ccccn3c2NCCCC)cc1 | / | . | . | . | . | ?
COC(=O)c1ccc(/C=C(\C#N)c2ccccn2)cc1 | ? | 2.6µM | 1.1µM | 0.89µM | ? | 2.4µM
Cc1cccc(C(=O)Nc2nnc(SCC(=O)NC3CC3)s2)c1 | / | ? | ? | ? | . | 19µM
N/C(=N\OC(=O)c1ccc(Cl)cc1Cl)c1ccccn1 | / | 0.26µM | 0.32µM | 0.11µM | 2.8µM | 0.095µM
c1ccc(CSc2ccc(-c3cccs3)nn2)nc1 | 16µM | . | 3.5µM | 2.2µM | . | 24µM
Cc1[nH]c2ccc(C(=O)OCC(=O)Nc3cccc(S(N)(=O)=O)c3)cc2c1C | / | . | . | . | . | 17µM
CSc1ccccc1C(=O)Nc1cc2c(cc1C(=O)O)OCCCO2 | / | . | . | . | / | ?
CCN1CCN(c2ncnc3c2cnn3-c2ccccc2)CC1 | . | ? | ? | . | . | 24µM
O=c1c2ccccc2c2ccccc2c(=O)n1-c1cc2c3ccccc3ccc2c2ccccc12 | .[9.22 µM] | / | / | / | / | /
Cc1cccc(-c2noc(CSc3ccccc3)n2)c1 | ? | ? | 2.5µM | 3.5µM | . | 9.5µM
COc1cc(CNC(=O)c2ccc3c(c2)N(C)C(=O)C2CCCCN32)cc(OC)c1OC (stereo not given) | / | / | / | / | / | .
CCN1CCN(C(=O)CSc2cc(=O)n(CC)c3ccccc23)CC1 | . | 20.6µM | . | . | . | .
CC(=O)Nc1cccc(NC(=O)Cc2nc(-c3ccccc3)sc2-c2ccc(C)cc2)c1 | . | . | . | . | . | 21µM
O=C(CSc1nc2c([nH]c3ccccc32)c(=O)n1-c1ccccc1)Nc1ccc(Cl)c(Cl)c1 | / | / | / | / | / | .
COc1cc2cnc(C3=CCCCC3)cc2cc1OC | / | . | / | / | . | /
CCCCOc1ccc(-c2nnn(CCC(=O)N3CCOCC3)n2)cc1 | . | ? | ? | ? | . | 12µM
O=C(CSc1nc2c(c(=O)[nH]1)CCC2)Nc1cc(C(F)(F)F)ccc1Cl | / | / | / | / | / | .
Cc1ccccc1-n1c(C)cc(/C=N/NC(=O)c2ccncc2)c1C | . | . | . | . | / | 3.8µM
Cc1ccc(S(=O)(=O)N(CCc2ccccc2)CC(=O)Nc2ccc(Br)cc2)cc1 | . | / | / | / | / | .
O=C(NC1(C(F)(F)F)NC(=O)N(CCc2ccccc2)C1=O)c1ccccc1Cl (stereo not given) | . | / | / | / | / | .
O=C(Nc1nnc(-c2ccccc2)s1)c1ccccc1O | / | . | 1.8µM | 2.5µM | . | 4.3µM
SMILES | SMN2 splice enh | ELG1 genotox | NPC1 promoter act | Rab9 promoter act | uPA generation | FLuc counter
Cc1ccc(S(=O)(=O)Nc2cccc(-c3ccc(N4CCC(C)CC4)nn3)c2)s1 | / | / | / | / | / | 0.76µM
Cc1ccc(NC(=O)/C=C/c2ccco2)cc1F | / | / | / | / | / | 5.36µM
CC(C)c1ccc(-c2cc(C(=O)NN3CCN(C)CC3)c3ccccc3n2)cc1 | ? | ? | ? | ? | . | 0.601µM
O=C(Nc1cccc(NC(=O)c2ccccc2)n1)c1ccccc1 | / | . | . | . | . | 9.53µM
O=C(Nc1ccc2c(c1)OCCO2)c1cc2sccc2n1Cc1ccccc1 | . | . | . | ? | . | 21µM
CCc1nnc(NC(=O)c2ccc3nc(CC)c(CC)nc3c2)s1 | . | . | . | . | / | ?
COC(=O)c1cc2sc(C)cc2n1Cc1ccc(Br)cc1F | . | / | / | / | / | .
